Assay results reported in PubChem BioAssay AID493083 (Broad Institute, 2011).
Screen size: about 2,400 compounds; about 95 (4%) were called active. About 3% were inconclusive and are not listed.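 How the source made its calls: active means compounds lowering signal whose fitted AC50 is at most ten times the top tested dose; inconclusive means flat fit with moderate inhibition, or poor curve fit; inactive means the rest.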 These entries were drawn from the full list. Potency and affinity values are given separately.

assay: GFP reporter loss versus dox-driven RFP – NIH3T3 R4 cells, cherry-pick, set 3, dose response (AID 493083); conditions: NIH3T3 R4 HSF-1 GFP reporter, heat shock, 48 h; series mostly up to 19.5 µM; activity change, negative = inhibition: at the top concentration;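 further: 0% = neutral control wells and -100% = didemnin B positive control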

Activity change, negative = inhibition, inactive:
COc1ccc(S(=O)(=O)N2CCCC2)cc1C(C)C 3.89%
O=C(N1CCCCC1)N1CCN(S(=O)(=O)c2ccccc2)CC1 5.28%
CCN(C1CCS(=O)(=O)C1)S(=O)(=O)c1cccs1 (configuration not stated) -2.59%
Cc1ccnc(NC(=O)CS(=O)(=O)c2ccccc2)c1 0.818%
Cc1c(Cl)cccc1NC(=O)CS(=O)(=O)c1ccccc1 -2.14%
Cc1ccccc1OCCC(=O)OCC(=O)N1c2ccccc2NC(=O)C1(C)C -1.03%
Cc1c(-c2nc(-c3ccc(C(C)(C)C)cc3)no2)n(C)oc1=O 1.67%
CCOC(=O)c1cnc2ccc(C(=O)OC)cc2c1NCCCN1CCOCC1 -0.453%
O=C(NCc1ccncc1)c1ccc(Cl)c(S(=O)(=O)N2CCOCC2)c1 16.6%
CCC(C(=O)OCC(=O)Nc1cc(Cl)ccc1Cl)c1ccccc1 (configuration not stated) -0.627%
O=C(O)c1cccc(Nc2ccnc(Nc3cccc(C(=O)O)c3)n2)c1 -5.94%
Cc1cc(Nc2cccc(Cl)c2)nc(-c2ccccc2O)n1 2.12%
CC(=O)NC(=S)Nc1cccc(S(=O)(=O)NC2=NCCC2)c1 -1.24%
Cn1c(=O)c2ncn(CC(=O)Nc3ccc4c5c(cccc35)CC4)c2n(C)c1=O 29.5%
COc1ccc(OCCN2C(=O)c3ccccc3C2=O)cc1 -7.76%
CCN(CC)C(=O)CN1C(=O)/C(=C/c2ccccc2)SC1=S 6.39%
CC(C)N1CCC(N2CCN(C3CCCC3)CC2CCO)CC1 (configuration not stated) -0.505%
CCCC(C)NS(=O)(=O)c1ccccc1 (configuration not stated) -1.47%
CC(CCc1ccccc1)NC(=O)CCNS(=O)(=O)c1ccccc1 (configuration not stated) 1.85%
Cc1ccc(-c2nnn(CC(=O)N(Cc3cccs3)C(C(=O)NC3CCCC3)c3ccncc3)n2)cc1 (configuration not stated) 20.9%
CCCN(CCC)S(=O)(=O)c1ccc(NC(=O)c2cc(C(=O)OC)cc([N+](=O)[O-])c2)cc1 8.28%
NC(=O)CC(NC(=O)Cc1ccc(Cl)cc1)c1ccc(NC2CCCCCC2)c([N+](=O)[O-])c1 (configuration not stated) -4.13%
Cc1cc(C)cc(SCc2noc(C(=O)NCc3ccccc3)c2C(=O)NCc2ccccc2)c1 -2.26%
O=[N+]([O-])c1ccccc1CCc1cnc(Cl)s1 -12.9%
O=C(CNC(=O)C1CCCCC1)NC1=NCCS1 -0.457%
CC(C)(C)N1[C@@H](CC(=O)O)c2cc(C(F)(F)F)ccc2S1(=O)=O 1.39%
Cc1cc(C)n(-c2ccc(NC(=O)C3CCCCN3C(=O)c3ccoc3C)cc2)n1 (configuration not stated) 7.41%
COc1ccc(C(C(=O)NC2CCCCC2)N(C(=O)CCl)c2cccc(Cl)c2)cc1 (configuration not stated) 122%
COc1ccc(C(C)NC(=S)NC2CCCCC2)cc1OC (configuration not stated) 3.12%
O=C1N=C(N2CCCC2)S/C1=C\C=C\c1ccccc1 7.74%
Cc1nn2c(CN(C(=O)CN3CCOCC3)c3ccccc3)nnc2c2ccccc12 -1.66%
O=C(CCCCn1c(=O)[nH]c2ccsc2c1=O)NCc1cccnc1 0.446%
CCCC(=O)Nc1cccc(NC(=O)c2cccc([N+](=O)[O-])c2C)c1 8.31%
Cc1cccc(NC(=O)c2sc(-c3ccccc3)nc2-c2ccc([N+](=O)[O-])cc2)c1 1.84%
CCOC(=O)/C(C#N)=C/c1cc(C)n(-c2ccccc2)c1C 23.8%
CCCCNC(=O)C(c1ccc(OCC(=O)OC)c(C(=O)OC)c1)N(CCc1c[nH]c2ccccc12)C(=O)CCCCCN1C(=O)NC(c2ccc(-c3ccccc3)cc2)C(C(=O)OCc2ccccc2)=C1C (configuration not stated) -3.99%
CC1=C(C(=O)Nc2ccccc2)C(c2cc(CN3CCOCC3)cs2)C2=C(CCCC2=O)N1 (configuration not stated) -6.96%
COC(=O)C1(Cc2ccccc2)NC(c2ccccc2C)C2C(=O)N(c3ccc4c(c3)OCO4)C(=O)C21 (configuration not stated) 1.42%
Cc1cccc(N(Cc2ccccc2)C(=O)CCl)c1 30.1%
CCN(C(=O)COC(=O)/C=C/c1ccccc1)C1CCCCC1 -5.04%
CC(C)(C)C(CN1CCCC1)OC(=O)c1ccccc1 (configuration not stated) -1.59%
COc1ccc(OC)c(N=C2SCCCN2C(=O)c2ccc(N3C(=O)CCC3=O)cc2)c1 -7.4%
CCOc1ccc(CCNC(=O)c2nn(C)c3c2CS(=O)(=O)c2ccccc2-3)cc1 16.6%
Cc1cc(C)c2cc(CN(CCN(C)C)C(=O)Nc3ccccc3Cl)c(=O)[nH]c2c1 5.03%
Cc1ccc(C(=O)N2CCCC(Nc3ccc(F)cc3)C2)cc1C (configuration not stated) 0.822%
Cc1ccc(-n2ncc3c(NCc4ccc5c(c4)OCO5)ncnc32)c(C)c1 26.2%
Nc1ccccc1SCC(=O)Nc1ccc2c(c1)OCCO2 -0.379%
CC(=O)c1ccc(NC(=O)c2cnn3ccccc23)cc1 5.6%
Cc1cc(/C([O-])=C(/C(=S)Nc2ccccc2)[n+]2ccccc2)c(C)n1-c1ccccc1 5.95%
NC(=O)COC(=O)c1cc(=O)[nH]c2ccccc12 -4.28%
COc1ccc(NC(=O)CN(C)CC(=O)Nc2ccc3c(c2)CCC3)cc1 -2.35%
CCO[C@@H]1OC(C(=O)NCc2ccccc2)=C[C@H](c2ccc3c(c2)OCO3)[C@H]1CCCO -7.04%
CC[n+]1c(/C=C/c2cc([N+](=O)[O-])ccc2O)ccc2ccccc21 14.5%
COc1ccc(N2CCN(S(=O)(=O)c3cc4c(cc3C)N(C(C)=O)CCO4)CC2)cc1 10.3%
COc1ccc(NC(=O)CCN2CCN(S(=O)(=O)c3ccc(OC)cc3)CC2)cc1 13.3%
Cc1cc(NC(=O)C2C3C(=O)N(Cc4ccc(Cl)cc4)C(C(=O)NC(C)(C)C)C34C=CC2(C)O4)no1 (configuration not stated) -4.82%
COc1cc(OC)c(NC(=O)CN(C)S(=O)(=O)c2ccc3[nH]c(=O)oc3c2)cc1Cl -1.32%
O=C(CCl)NC(Cc1ccccc1)c1ccccc1 (configuration not stated) 4.64%
O=C(CCl)Nc1ccccc1C(=O)c1ccccc1 1.46%
O=C1C2CCCN2c2ccc(S(=O)(=O)N3CCOCC3)cc2N1Cc1cccc(C(F)(F)F)c1 (configuration not stated) 2.71%
O=C(CSc1nnc(CNC(=O)c2cccs2)o1)NCc1ccc(F)cc1 -4.17%
COCCNC(=O)CSC1=N/C(=C/c2ccc(Cl)c(Cl)c2)C(=O)N1c1ccccc1F 34.4%
CC(C)Sc1nc(SCC(=O)NCc2ccco2)c2c3c(sc2n1)COC(C)(C)C3 17.8%
CCOC(=O)N1CCN(C(=S)Nc2ccc(C)cc2C)CC1 -2.21%
CC1CCCN(S(=O)(=O)c2ccc(Br)s2)C1 (configuration not stated) 1.88%
CN(C)c1ccc(/C=N/NC(=O)C2COc3ccccc3O2)o1 (configuration not stated) 7.29%
Cc1ccc(Cl)cc1NC(=O)C1COc2ccccc2O1 (configuration not stated) -0.666%
O=S(=O)(Cc1cc(Oc2ccccc2)nc(-c2ccccc2)n1)c1ccccc1 23.5%
O=C(O)C(=O)Nc1ccc(NC(=O)C(c2ccccc2)c2ccccc2)cc1 -4.7%
CCCS(=O)(=O)N1CCc2cc(OC)c(OC)cc2C1 -3.49%
Nc1ncnc2nc(N3CCN(C(=O)c4ccccc4)CC3)[nH]c12 -1.58%
O=C(CSC(=S)N1CCOCC1)Nc1nc(-c2ccccc2)c(-c2ccccc2)o1 -2.41%
Nc1nc(Cl)nc2c1ncn2C1CC(O)C(CO)O1 (configuration not stated) 1.43%
CN1CCN(S(=O)(=O)c2cccc(C(=O)NCCC3=CCCCC3)c2)CC1 -0.832%
COc1ccc(N2CCN(c3ccc(NC(=O)NN)cc3)CC2)cc1 9.66%
Cc1cc(NC(=O)c2ccc3nc(C)sc3c2)no1 -6.84%
COc1ccccc1N1CCN(C(=S)Nc2ccc(F)cc2)CC1 -0.471%
O=c1[nH]cc(S(=O)(=O)c2ccccc2)[nH]1 -5.55%
CC1CCN(CC(=O)NC2CCCCC2)CC1 -2.37%
CCS(=O)(=O)N1CCN(C(=O)c2ccccc2)CC1 0.578%
Cc1ccc2c(c1)c(C)c(C)n2CC(O)Cn1nnc2ccccc21 (configuration not stated) 0.602%
O=S1(=O)N[C@H](c2ccccc2)C[C@H](c2ccc(C(F)(F)F)cc2)O1 1.91%
CC(C)[C@H](NC(=O)Cc1ccccc1)C(=O)OCc1cc(=O)n2c(n1)sc1ccccc12 0.187%
Cc1ccc(CN2CCN(Cc3cccc(OCCO)c3)CC2CCO)o1 (configuration not stated) -1.47%
Cc1ccc(-c2nn(-c3ccccc3)cc2CN(C)C(=O)CCC(=O)O)cc1C 4.16%
Fc1ccc(-n2cc(CNCCc3ccccn3)c(-c3ccccc3Cl)n2)cc1 6.94%
CN=c1scc(-c2ccccc2F)n1/N=C/c1ccc[nH]1 30.7%
CN=c1scc(-c2cccs2)n1/N=C/c1ccccc1O 21.7%
CN(C)S(=O)(=O)c1ccc(-c2csnn2)s1 0.103%
CCn1c(C(C#N)/C(=N\S(=O)(=O)c2cccs2)c2ccccc2)nc2ccccc21 (configuration not stated) -6.65%
Cc1ccc(S(=O)(=O)N2CCC(C(=O)N[C@@H](Cc3ccccc3)C(=O)O)CC2)cc1 0.492%
CCN1C(=O)c2ccccc2S(=O)c2ccc(C(=O)NCc3ccc(OC)cc3)cc21 (configuration not stated) -1.83%
Cc1ccc(C(=O)Nc2cc3ccccc3oc2=O)cc1 -1.68%
Cc1nc2ccc(NC(=O)N3CCSCC3)cc2s1 -4.41%
COc1ccc(CNC(=O)CCCNC(=O)c2ccc(Cl)cc2)cc1OC -2.5%
COC(=O)c1cc(S(=O)(=O)NCc2ccc(F)cc2)cn1C -1.23%
C=CCOc1ccccc1CN(C(=O)CCl)c1ccc2c(c1)OCO2 6.58%
